Source: PubChem BioAssay (EPA / NIEHS)
Inconclusive results are not listed. Calls of active or inactive are those of the source. The calls were made as follows, unless noted: active = hit-call score of the fitted dose curve at least 0.9, where 1 is the maximum; inactive = score below 0.9.

How the values were obtained:
[1] = CCTE_Mundy_HCI_Cortical_Synap_Neur_Matur_SynapseCount: CCTE's Synaptogenesis and Neurite Maturation Assay in rat cortical cells for Synapse Count, Mundy Lab (AID 2284218)
In short: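 Read-out: synapse number per neuron, automated high-content imaging of fixed cells immunostained for MAP2 and synaptophysin plus Hoechst nuclei. Rat primary cortical cultures, AraC at DIV 5, chemical dosing DIV 7–12. Positive-direction fit relative to DMSO.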

[2] = CCTE_Mundy_HCI_Cortical_Synap_Neur_Matur_NeuriteCount: CCTE's Synaptogenesis and Neurite Maturation Assay in rat cortical cells for Neurite Count, Mundy Lab (AID 2284222);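 also: exposure from day 7 to day 12 in vitro with readout at day 12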
In short: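 Chemical exposure runs DIV 7–12 in rat cortical cultures, glia suppressed by AraC at DIV 5; measurement is at DIV 12. Imaging-derived neurite counts are fitted against DMSO baseline.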

[3] = CCTE_Mundy_HCI_Cortical_Synap_Neur_Matur_CellBodySpotCount: CCTE's Synaptogenesis and Neurite Maturation Assay in rat cortical cells for Cell Body Spot Count, Mundy Lab (AID 2284223)
In short: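 Synapse number at neuronal cell bodies was quantified as synaptophysin puncta per neuron in rat cortical cultures exposed from DIV 7 to DIV 12. Values were normalised to DMSO.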

[4] = CCTE_Mundy_HCI_hNP1_Pro_ResponderAvgInten: CCTE's Proliferation Assay in human neuroprogenitor cells, Mundy Lab (AID 2284224; active = hit-call score of the fitted dose curve at least 0.9, where 1 is the maximum;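 also: human neural progenitor cells hNP1 derived from WA09 embryonic stem cells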)
In short: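 Human neuroprogenitors (hNP1, WA09 lineage) receive test chemical after 40 to 44 hours of attachment. A four-hour BrdU pulse begins twenty hours later, followed by fixation and high content imaging; signal is referenced to DMSO controls.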

[5] = CCTE_Mundy_HCI_Cortical_NOG_NeuronCount: CCTE's Neurite Outgrowth Assay in rat cortical cells for Neuron Count, Mundy Lab (AID 2284236; active = hit-call score of the fitted dose curve at least 0.9, where 1 is the maximum;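 also: neurons counted by imaging betaIII-tubulin and Hoechst stained cortical cells; cells exposed to compound for about 48 hours before fixation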)
In short: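 Read-out: neuron number by high-content imaging of betaIII-tubulin (Alexa Fluor-488) and Hoechst-labelled rat primary cortical cells.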

[6] = CCTE_Mundy_HCI_Cortical_NOG_BPCount: CCTE's Neurite Outgrowth Assay in rat cortical cells for Branch Point Count, Mundy Lab (AID 2284237)
In short: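 Measured 50.33 h after dosing, this morphology endpoint uses rat primary cortical cultures labelled for betaIII-tubulin. Branch points are quantified by high-content imaging, with DMSO as negative control and baseline.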

[7] = CCTE_Mundy_HCI_hNP1_Casp3_7: CCTE's Caspase-Glo 3/7 Assay in human neuroprogenitor cells for Apoptosis, Mundy Lab (AID 2284240)
In short: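 Neuroepithelial-lineage stem cells from WA09 embryonic cells were treated with chemicals after 40–44 h of culture. Twenty-four hours later, caspase-3/7 activation was detected luminescently after a 30 min room-temperature reagent step, with DMSO as baseline.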

[8] = CCTE_Mundy_HCI_hNP1_CellTiter: CCTE's Cell Titer-Glo 2 Assay in human neuroprogenitor cells for Viability, Mundy Lab (AID 2284241; active = hit-call score of the fitted dose curve at least 0.9, where 1 is the maximum)
In short: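 Measures ATP content in human neural progenitors derived from WA09 embryonic cells. Read-out at 26.5 hours after dosing, with DMSO serving as the negative control and baseline.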

[9] = CCTE_Mundy_HCI_Cortical_Synap_Neur_Matur_NeuronCount: CCTE's Synaptogenesis and Neurite Maturation Assay in rat cortical cells for Neuron Count, Mundy Lab (AID 2284242; active = hit-call score of the fitted dose curve at least 0.9, where 1 is the maximum)
In short: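 Rat cortical cultures; AraC DIV 5; chemical dosing + media change DIV 7 to DIV 12 (288.33 h readout). Fix, Hoechst, anti-MAP2/anti-synaptophysin immunostain; HCI neuron count vs DMSO baseline.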

[10] = IUF_NPC2c_oligodendrocyte_migration_120hr: Leibniz Research Institute for Environmental Medicine (IUF) 120-hour Neural Progenitor Cell Migration Assay for Oligodendrocyte Migration (NPC2c) (AID 2284297);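 also: O4-positive oligodendrocyte migration distance divided by radial glia migration distance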
In short: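 Primary hNPC spheres migrating on extracellular matrix, exposed five days to a 7-point dilution series with solvent control. Oligodendrocyte migration was scored by high-content imaging of O4 immunostaining and expressed relative to radial glia distance.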

[11] = IUF_NPC2a_radial_glia_migration_120hr: Leibniz Research Institute for Environmental Medicine (IUF) 120-hour Neural Progenitor Cell Migration Assay for Radial Glia Migration (NPC2a) (AID 2284298)
In short: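 In this multiplexed test, fetal hNPC spheres migrate radially on poly-D-lysine/laminin in N2 medium (37C, 5% CO2, pH 7.2-7.6) under continuous compound exposure over five days. Migration is scored at 120 h from automated Hoechst nuclear imaging.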

[12] = IUF_NPC2a_radial_glia_migration_72hr: Leibniz Research Institute for Environmental Medicine (IUF) 72-hour Neural Progenitor Cell Migration Assay for Radial Glia Migration (NPC2a) (AID 2284299)
In short: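 Readout: mean of four manual brightfield measurements of radial glia migration distance (um) at 72 h. hNPC spheres (0.3 mm) exposed to 7 compound concentrations plus solvent control on PDL/laminin, 37C, 5% CO2; activity fitted relative to DMSO.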

[13] = IUF_NPC2b_neuronal_migration_120hr: Leibniz Research Institute for Environmental Medicine (IUF) 120-hour Neural Progenitor Cell Migration Assay for Neuron Migration (NPC2b) (AID 2284300)
In short: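 Neurons identified by TUBB3 immunostaining and Hoechst nuclei; migration distance measured automatically on fixed wells at 120 h, normalized to glia migration. Exposure spanned five days of differentiation in N2 medium, seven test concentrations.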

[14] = IUF_NPC3_neuronal_differentiation_120hr: Leibniz Research Institute for Environmental Medicine (IUF) 120-hour Neuronal Differentiation Assay (NPC3) (AID 2284301)
In short: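 Neuronal differentiation of primary human neural progenitors measured by high-content imaging: percent TUBB3+ of Hoechst+ nuclei within migrated area at 120 h, seven-point serial dilution plus solvent control, gain or loss relative to DMSO.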

[15] = IUF_NPC4_neurite_length_120hr: Leibniz Research Institute for Environmental Medicine (IUF) 120-hour Neuronal Morphology Assay for Neurite Length (NPC4) (AID 2284302)
In short: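 Neurons from differentiating human fetal neural progenitor spheres are scored for average neurite length after five days of compound exposure. Fitting uses DMSO as negative control.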

[16] = IUF_NPC5_oligodendrocyte_differentiation_120hr: Leibniz Research Institute for Environmental Medicine (IUF) 120-hour Oligodendrocyte Differentiation Assay (NPC5) (AID 2284304; active = hit-call score of the fitted dose curve at least 0.9, where 1 is the maximum;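 also: primary human fetal neural progenitor spheres plated to migrate and differentiate; share of O4-positive cells among Hoechst nuclei found by CNN image analysis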)
In short: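 Human primary NPC neurospheres migrating and differentiating on laminin for 120 h under continuous compound exposure (serial dilution, solvent control). Endpoint: percent O4+ oligodendrocytes among Hoechst nuclei, detected by CNN image analysis, with DMSO as negative control.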

[17] = IUF_NPC4_neurite_area_120hr: Leibniz Research Institute for Environmental Medicine (IUF) 120-hour Neuronal Morphology Assay for Neurite Area (NPC4) (AID 2284305; active = hit-call score of the fitted dose curve at least 0.9, where 1 is the maximum)
In short: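 Endpoint at 120 h: automated imaging of TUBB3/Hoechst-stained differentiating human neural progenitor spheres, neurite area per neuron from skeletonization. DMSO solvent control, not above 0.1%, set the baseline; medium was half-replaced on day 3.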

[18] = IUF_NPC2-5_cytotoxicity_72hr: Cytotoxicity Assessment at 72 hours in the Leibniz Research Institute for Environmental Medicine (IUF) Neural Progenitor Cell Migration and Differentiation Assay for Cytotoxicity (NPC2-5) (AID 2284306; active = hit-call score of the fitted dose curve at least 0.9, where 1 is the maximum;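 also: LDH release into supernatant measured by resorufin fluorescence marking membrane damage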)
In short: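 Primary human neural progenitor spheres migrate and differentiate on laminin. Compound is present from the start of differentiation, with DMSO kept at or below 0.1%. At 72 h, supernatant LDH is quantified fluorometrically, with values fitted in the positive direction.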

[19] = IUF_NPC2-5_cytotoxicity_120hr: Cytotoxicity Assessment at 120 hours in the Leibniz Research Institute for Environmental Medicine (IUF) Neural Progenitor Cell Migration and Differentiation Assay (NPC2-5) (AID 2284307; active = hit-call score of the fitted dose curve at least 0.9, where 1 is the maximum)
In short: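 Fluorescence (RFU) from LDH-driven resazurin reduction in medium supernatants measured loss of membrane integrity after 120 h of compound exposure of differentiating primary human neural progenitor spheres on an extracellular matrix.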

[20] = IUF_NPC2-5_cell_number_120hr: Cell Number Assessment at 120 hours in the Leibniz Research Institute for Environmental Medicine (IUF) Neural Progenitor Cell Migration and Differentiation Assay (NPC2-5) (AID 2284308);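 also: count of Hoechst-stained nuclei in migration zone around plated human neural progenitor spheres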
In short: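 Cell number is taken as all Hoechst-positive nuclei detected in the area into which cells migrate out of the sphere, scored at 120 h and referenced to DMSO solvent control, which was kept at no more than 0.1%.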

[21] = IUF_NPC2-5_viability_120hr: Viability Assessment at 120 hours in the Leibniz Research Institute for Environmental Medicine (IUF) Neural Progenitor Cell Migration and Differentiation Assay (NPC2-5) (AID 2284312)
In short: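 Human fetal (GW 16-19) neural progenitor spheres of 0.3 mm were plated on poly-D-lysine/laminin in N2 differentiation medium and exposed from day 0 for 120 h, with half-medium refresh at day 3. Viability was read as alamar blue resazurin-to-resorufin fluorescence against DMSO.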

[22] = CCTE_Mundy_HCI_iCellGluta_NOG_NeuriteLength: CCTE's Neurite Outgrowth Assay in iCellGluta cells for Neurite Length, Mundy Lab (AID 2284318; active = hit-call score of the fitted dose curve at least 0.9, where 1 is the maximum)
In short: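 Automated high-content imaging of betaIII-tubulin (Alexa Fluor-488) and Hoechst-stained cells gave neurite length, normalized to the DMSO baseline.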

[23] = IUF_NPC1_cytotoxicity_72hr: Cytotoxicity Assessment at 72 hours in the Leibniz Research Institute for Environmental Medicine (IUF) Neural Progenitor Cell Proliferation Assay (NPC1) (AID 2284332; active = hit-call score of the fitted dose curve at least 0.9, where 1 is the maximum;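 also: rising LDH signal means more cytotoxicity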)
In short: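 LDH in supernatant, resazurin→resorufin fluorescence (RFU), 72 h exposure, no re-dosing. Cells: primary hNPC spheres, one per well, EGF+FGF medium, 37C/5% CO2, pH 7.2-7.6. Fit: positive direction vs baseline and dynamic range.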

[24] = CCTE_Mundy_HCI_iCellGluta_NOG_NeuronCount: CCTE's Neurite Outgrowth Assay in iCellGluta cells for Neuron Count, Mundy Lab (AID 2284340; active = hit-call score of the fitted dose curve at least 0.9, where 1 is the maximum;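 also: cells fixed about 48 h after compound addition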)
In short: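 Neuron count read by automated high-content imaging of Hoechst 33342 and betaIII-tubulin/Alexa Fluor-488 labelling in human iPSC glutamatergic neurons. Activity fitted relative to DMSO.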

[25] = CCTE_Mundy_HCI_iCellGluta_NOG_NeuriteCount: CCTE's Neurite Outgrowth Assay in iCellGluta cells for Neurite Count, Mundy Lab (AID 2284342; active = hit-call score of the fitted dose curve at least 0.9, where 1 is the maximum;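 also: chemical exposure about 48 hours starting 2 hours after plating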)

Measured: outcome

CCCCCC=C(C)C(CC)CCO (stereo not given)
inactive: [1] | [2] | [3] | [4] | [5] | [6] | [7] | [8] | [9] | [10] | [11] | [12] | [13] | [14] | [15] | [16] | [17] | [18] | [19] | [20] | [21] | [22] | [23] | [24] | [25]
